Bioassay records deposited in PubChem BioAssay by several laboratories.
In the library only some 1.6% were active in any assay of this set; here they are far more common.
Efflux pump inh: antifungal efflux pump inhibition, Nile Red retention; AID 485275; inhibition, % at 10 µM; S. cerevisiae Candida pump triplex; 330,000 compounds, 0.44% hits;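 active means plate passing quality check with inhibition over a set limit, or well fluorescence over plate mean plus 4 SD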;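 further: Nile Red retained in pooled yeast measured as flow cytometry median fluorescence; 0% = buffer negative control and 100% = Enniatin B positive control; higher means more Nile Red kept so more efflux inhibition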
GC-A act: GC-A (human) enzyme activation; P16066; HEK293 GC-A cells, cGMP TR-FRET, EC30 ANP; 0% at EC30 ANP, 100% saturating ANP; 370,000 compounds, 0.14% hits; activation, % at 10 µM; in the data active means activation above about 40%
NSD2 inh: inhibitors of human histone methyltransferase NSD2 | O96028 | AID 743445 | 310,000 compounds, 0.54% hits | NSD2 peptide methylation, AlphaScreen, 120 min | inhibition, % at 12.5 µM; in the data active means inhibition above about 50%
Rce1 inh: yeast Ras-converting enzyme inhibition | 290,000 compounds, 0.27% hits | calls only | yeast membranes, quenched prenylated peptide cleavage fluorescence | Q03530;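 active means fall in fluorescence gain of 50% or more versus controls, with final raw signal at or below 3038400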;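 further: plate controls were neutral control wells for no effect and wells lacking membranes for full effect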
Target sequence (Q03530 whole entry, looked up): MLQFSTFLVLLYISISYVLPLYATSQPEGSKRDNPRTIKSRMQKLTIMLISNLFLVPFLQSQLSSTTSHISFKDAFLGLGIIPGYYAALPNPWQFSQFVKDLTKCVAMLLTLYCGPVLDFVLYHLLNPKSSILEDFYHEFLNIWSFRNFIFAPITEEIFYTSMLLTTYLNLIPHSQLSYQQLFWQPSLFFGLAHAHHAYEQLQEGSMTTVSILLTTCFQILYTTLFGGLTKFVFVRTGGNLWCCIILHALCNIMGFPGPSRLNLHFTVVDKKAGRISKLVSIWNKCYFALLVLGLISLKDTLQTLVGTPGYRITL
GC-B act: GC-B (human) receptor activation. P20594. HEK293-GC-B cells, CNP EC30, cGMP TR-FRET; 0% at EC30 CNP, 100% saturating CNP. activation, % at 10 µM. 370,000 compounds, 0.11% hits. AID 1920062;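 active means activation at 10 µM reaching about 35% in either raw or pattern-adjusted values, limit read from the data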
V-ATPase pHluor: alters yeast V-ATPase proton transport. S. cerevisiae, pHLuorin cytosolic pH fluorescence. response, % at 10 µM. 350,000 compounds, 0.37% hits. AID 504577; in the data active means response mostly above about 7.3%, no sharp cut-off; inactive means mostly below about 5.4%; further: actives read high
Alpha artifact: AlphaScreen assay artifact in NSD2 counter-screen | shares compounds with NSD2 inh | AlphaScreen artifact counterscreen, preloaded methylated H4 peptide | AC35, µM (top dose mostly 10 µM), inactives show top-dose activity change, negative = signal loss | 1,500 compounds, 9.4% hits; call rule not given here
* hit, by the source's call; i = inactive; nt = not tested or not shown.

SMILES	Efflux pump inh	GC-A act	NSD2 inh	Rce1 inh	GC-B act	V-ATPase pHluor	Alpha artifact
CCN(CC)c1ccc(/C=C2/C(=O)NC(=O)N(CC3CCCO3)C2=O)cc1 (stereo not drawn)	-0.1	18.6	0.8	i	7.9	1.6	nt
C=CCN1C(=O)C2(C(C(=O)OCC)=C(N)Oc3ccccc32)C2=C1CCCC2=O (stereo not drawn)	-0.2	1.0	-2.2	i	-4.4	-2.4	nt
Cc1c2cnn(CC(=O)N3CCC4(CC3)OCCO4)c(=O)c2c(C)n1Cc1ccc(F)cc1	0.1	5.5	4.7	i	1.6	3.0	nt
O=C1NC(=S)NC(=O)C1=Cc1c(Cl)cccc1Cl	nt	17.4	2.9	nt	5.7	1.0	nt
O=c1[nH]c(=S)[nH]c(O)c1N=Nc1cc(S(=O)(=O)Nc2ccc(Cl)cc2)ccc1Cl	0.2	-4.2	65.6*	nt	-9.5	-3.3	-9.4%
CCN1CCN(c2ccc(N)cc2)CC1	0.2	-6.0	57.0*	i	3.0	-2.2	-7.2%
CC(C(=O)Nc1ccc(Br)cc1C(=O)c1ccccc1)N1CCCCC1 (stereo not drawn)	-0.1	-8.1	-1.3	i	-3.4	-2.3	nt
Cc1ccc2nc(-c3ccc(CN4CCC(n5c(=O)[nH]c6cc(Cl)ccc65)CC4)cc3)c(-c3ccccc3)nc2c1	nt	-2.8	-2.8	nt	0.5	nt	nt
CCOC(=O)c1c(C)n(Cc2ccccc2)c2ccc(OCC(O)CN3C(=O)CNC3=O)cc12 (stereo not drawn)	-0.2	28.5	0.4	i	26.1	-0.9	nt
C=CCN1CC[C@]23c4c5ccc(O)c4OC2C(=O)CC[C@@]3(O)[C@H]1C5 (stereo partly drawn)	nt	-1.4	nt	nt	-1.6	nt	nt
CN1C(=O)NC(=O)/C(=C/c2ccc([N+](=O)[O-])o2)C1=O	-0.1	-3.8	59.5*	i	3.6	3.0	-2.7%
CC1(C)CC(=O)C2=C(C1)NC(=O)C21C(C(=O)OC(C)(C)C)=C(N)Oc2ccc(Br)cc21 (stereo not drawn)	0.0	-16.9	62.2*	i	-13.5	2.6	-4.9%
Cn1c(O)c(/C=C/C=Nc2ccccc2)c(=O)n(C)c1=S	0.2	5.4	54.9*	i	-1.2	-0.2	-4.6%
CCC(C)NC(=O)c1c(N)n(CCCOC)c2nc3ccccc3nc12 (stereo not drawn)	-0.1	2.6	106.0*	i	2.1	-2.2	10.0%
Cc1ccc(/C=C2/C(=O)NC(=O)N(C)C2=O)cc1	0.0	5.3	3.3	i	6.2	5.5	nt
CNCCCc1ccccc1	0.0	-0.2	102.8*	i	-1.7	1.5	1.7%
CSc1ncc(/C=C2/C(=O)NC(=O)N(c3ccc(C)cc3)C2=O)cn1	0.0	1.9	1.3	i	1.2	-0.6	nt
COCCNC(=O)c1c(NC(=O)c2ccco2)n(Cc2ccccc2)c2nc3ccccc3nc12	0.3	6.4	112.6*	i	-0.3	-2.3	8.1%
BrCCc1ccccc1	0.4	2.2	nt	nt	0.0	-0.7	nt
COC(=O)C1C(c2ccc(Cl)cc2)CC2CCC1N2C (stereo not drawn)	nt	-2.5	nt	nt	-1.6	nt	nt
COc1ccccc1N	nt	2.4	nt	nt	-4.0	nt	nt
Cc1ccc(N2C(=O)NC(=O)/C(=C/c3cnn(-c4ccc(C)cc4)c3)C2=O)cc1	0.3	56.6*	50.8*	i	10.5	5.5	-4.6%
O=C1NC(=O)C(=Cc2ccc(SC3CCCCC3)o2)C(=O)N1	-0.1	55.2*	62.3*	i	17.2	-8.6	0.8%
Cc1cc(C)cc(N2C(=O)NC(=O)/C(=C\C=C\c3ccco3)C2=O)c1	0.1	28.9	71.6*	i	19.0	2.5	-1.4%
C[C@@H]1CNCCN1c1ccc(N2CC[C@@H](O)C2)c(C#N)c1	nt	-0.7	nt	nt	2.0	nt	nt
SMILES	Efflux pump inh	GC-A act	NSD2 inh	Rce1 inh	GC-B act	V-ATPase pHluor	Alpha artifact
Cc1ccc(N2C(=O)NC(=O)/C(=C/c3ccoc3)C2=O)cc1	nt	4.0	89.9*	nt	3.6	-0.2	-16.4%
CCN1CCN(c2ccc(N)cc2C)CC1	-0.2	-8.2	60.4*	i	-6.5	-0.2	-5.4%
COCCCNC(=O)c1c(NC(=O)c2ccccc2Cl)n(Cc2ccccc2)c2nc3ccccc3nc12	-0.2	2.0	1.2	i	-2.1	-6.4	nt
Cc1cc(/C=C2\C(=O)NC(=O)N(c3ccccc3F)C2=O)c(C)n1-c1cc(C(=O)O)cc(C(=O)O)c1	0.1	0.7	61.9*	i	8.1	1.8	-2.2%
CCN1C[C@]2(CO)CC[C@H](OC)[C@@]34C2[C@H](OC)[C@@](O)(C13)[C@@]1(O)C[C@H](OC)[C@H]2C[C@@H]4[C@@H]1[C@H]2OC	-0.1	4.2	56.6*	i	1.2	2.5	-0.4%
CC(=O)NCC1=C(c2ccc(S(C)(=O)=O)cc2)C[C@@H]2CC[C@H]1N2CCOc1ccccc1	nt	-2.5	nt	nt	2.7	nt	nt
C[C@@H]1CNCCN1c1ccc(N2CC[C@H](O)C2)c(C#N)c1	nt	-1.8	nt	nt	1.2	nt	nt
CCc1ccc(N2C(=O)NC(=O)/C(=C\C=C\c3ccco3)C2=O)cc1	0.0	2.1	53.8*	i	-4.2	-0.1	-7.3%
Cc1cc(O)c2c(c1)C(=O)[C@@]13C(=C2O)C(=O)[C@H]2C(O)[C@@H]1[C@H]1C(O)[C@@H]3C(=O)C3=C(O)c4c(O)cc(C)cc4C(=O)[C@@]312 (stereo partly drawn)	nt	1.6	nt	nt	-2.2	nt	nt
O=C1NC(=S)NC(=O)C1=Cc1ccc(Br)s1	0.1	31.8	52.1*	i	33.6	4.2	-5.0%
CC(C)n1c(=O)c(C=Nc2ccc(S(N)(=O)=O)cc2)c(O)n(Cc2ccco2)c1=O	0.0	-3.3	67.5*	i	-1.2	-3.2	-4.2%
